Assay results published in PubChem BioAssay (Tox21).
Records with an inconclusive call do not appear. Activity calls are given as the source filed them. Unless noted, calls follow the shape of the dose curve; as a rule, active = well fitted curve in the direction sought with a large enough effect in the repeat runs; inconclusive = weak or mixed curves; inactive = no such curve, though single readings can be large; an effect the other way counts as inactive or inconclusive.

Tests used:
[1] = qHTS assay to identify small molecule antagonists of the thyroid receptor (TR) signaling pathway - cell viability counter screen (AID 743064); also: nearly all actives have a fitted effect of over 50% in size
Summary of the method: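 Plate GH3.TRE-Luc cells; incubate 4 h at 37 °C; add compound, then T3 to 1 nM final; incubate 23.5 h; add CellTiter-Fluor; incubate 30 min at 37 °C, 5% CO2; read fluorescence.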

[2] = qHTS assay to identify small molecule antagonists of the thyroid receptor (TR) signaling pathway (AID 743065); also: series mostly up to about 70 µM; nearly all actives have a fitted effect of over 55% in size
Summary of the method: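 Antagonism measured as loss of luciferase signal in GH3 cells stably carrying a TRE-luciferase reporter, co-treated with compound and T3 (1 nM final) for 23.5 h at 37 C. Viability was read in the same well by CellTiter-Fluor.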

[3] = test system: thyroid hormone receptor (rat, GH3 cells); assay: qHTS assay to identify small molecule agonists of the thyroid receptor (TR) signaling pathway (AID 743066; calls by dose curve)
[4] = biological target: Estrogen receptor (Homo sapiens) (UniProt P03372); assay: qHTS assay to identify small molecule antagonists of the estrogen receptor alpha (ER-alpha) signaling pathway (AID 743069; active = well fitted curve in the direction sought with a large enough effect in the signal ratio in the repeat runs, not every such curve was filed as active; the % refers to the signal ratio)
Summary of the method: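 Antagonist mode: compounds in DMSO were co-added with 17beta-estradiol to ER-alpha-bla HEK293 cells (2% charcoal-stripped serum) and left 18 h at 37C. Reporter inhibition was measured as FRET fluorescence after 2 h LiveBLAzer substrate at room temperature.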

[5] = qHTS assay to identify small molecule antagonists of the estrogen receptor alpha (ER-alpha) signaling pathway - cell viability counter screen (AID 743074; calls by dose curve;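 also: HEK293 cells carrying ER-alpha-UAS-bla reporter stimulated with 17beta-estradiol; nearly all actives have a fitted effect of over 45% in size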)
[6] = biological target: Estrogen receptor (Homo sapiens) (UniProt P03372); assay: qHTS assay to identify small molecule agonists of the estrogen receptor alpha (ER-alpha) signaling pathway (AID 743075; calls by dose curve;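 also: HEK293 GripTite cells with ER-alpha and UAS-driven beta-lactamase reporter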)
[7] = biological target: Estrogen receptor (Homo sapiens) (UniProt P03372); assay: qHTS assay to identify small molecule agonists of the estrogen receptor alpha (ER-alpha) signaling pathway using the BG1 cell line (AID 743079); also: nearly all actives have a fitted effect of over 20% in size
[8] = qHTS assay to identify small molecule antagonists of the estrogen receptor alpha (ER-alpha) signaling pathway using the BG1 cell line (AID 743080; calls by dose curve;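 also: BG1 cells stimulated with 17beta-estradiol alongside compound; series mostly up to about 70 µM; nearly all actives have a fitted effect of over 25% in size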)
Summary of the method: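 Quantitative HTS on the Tox21 10K library: BG1 cells with endogenous ER-alpha and ERE-luciferase reporter, 17beta-estradiol stimulation, 21.5 h compound exposure, luminescence endpoint with parallel fluorescence cytotoxicity counter-read.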

[9] = qHTS assay to identify small molecule antagonists of the estrogen receptor alpha (ER-alpha) signaling pathway using the BG1 cell line - cell viability counter screen (AID 743081);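 also: compound given together with 17beta-estradiol as the ER stimulus; series mostly up to about 70 µM; nearly all actives have a fitted effect of over 45% in size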
Aromatase (Homo sapiens) = Aromatase (Homo sapiens) (UniProt P11511); assay: qHTS assay to identify aromatase inhibitors (AID 743083); also: series mostly up to about 70 µM; nearly all actives have a fitted effect of over 55% in size
[10] = qHTS assay to identify aromatase inhibitors - cell viability counter screen (AID 743084);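 also: cells stimulated with testosterone during compound exposure; nearly all actives have a fitted effect of over 55% in size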
[11] = biological target: Aryl hydrocarbon receptor (Homo sapiens) (UniProt P35869); assay: qHTS assay to identify small molecule that activate the aryl hydrocarbon receptor (AhR) signaling pathway (AID 743085);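 also: HG2L7.5c1 human HepG2 liver cells with stably integrated DRE-driven firefly reporter; series mostly up to about 70 µM; nearly all actives have a fitted effect of over 15% in size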
Summary of the method: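 Steps: seed HepG2-AhR-luc cells; allow 5 h at 37C; pin-transfer test compound or vehicle; incubate 24 h at 37C; add viability dye (30 min, 37C) and read fluorescence; add luciferase substrate (30 min, RT) and read luminescence.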

[12] = qHTS assay to identify small molecule that activate the aryl hydrocarbon receptor (AhR) signaling pathway - cell viability counter screen (AID 743086);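 also: HepG2 liver cells carrying the AhR DRE luciferase reporter; series mostly up to about 70 µM; nearly all actives have a fitted effect of over 45% in size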
Summary of the method: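 Cytotoxicity counter screen: CellTiter-Fluor signal (30 min, 37 C) in 4000 HepG2 cells/well carrying the DRE-luciferase reporter, following 24 h compound exposure at 37 C.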

[13] = biological target: Peroxisome proliferator-activated receptor gamma (Homo sapiens) (UniProt P37231); assay: qHTS assay to identify small molecule agonists of the peroxisome proliferator-activated receptor gamma (PPARg) signaling pathway (AID 743094; active = well fitted activation curve with a large enough effect in the signal ratio in the repeat runs, not every such curve was filed as active; the % refers to the signal ratio)
Summary of the method: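 Agonist activity was taken from a beta-lactamase reporter (FRET substrate, 1 h at room temperature) in HEK293H cells carrying a PPARg UAS-bla construct. Compounds in DMSO were incubated 17 h at 37C after a 5 h cell pre-incubation.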

[14] = qHTS assay to identify small molecule antagonists of the peroxisome proliferator-activated receptor gamma (PPARg) signaling pathway - cell viability counter screen (AID 743194); also: nearly all actives have a fitted effect of over 55% in size
Summary of the method: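 Viability was measured as CellTiter-Glo luminescence in GeneBLAzer PPARg UAS-bla HEK293H cells. These cells had been exposed 17 h at 37 C to compounds together with rosiglitazone at 50 nM final, with the beta-lactamase readout taken in the same wells.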

[15] = qHTS assay for small molecule agonists of the antioxidant response element (ARE) signaling pathway (AID 743202; active = well fitted activation curve with a large enough effect in the signal ratio in the repeat runs, not every such curve was filed as active; the % refers to the signal ratio)
Summary of the method: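 After 16 hours of compound treatment at 37 C, HepG2 cells with a stably integrated ARE-driven beta-lactamase reporter were loaded 2 hours at room temperature with LiveBLAzer B/G FRET substrate and fluorescence intensity measured.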

[16] = qHTS assay for small molecule agonists of the antioxidant response element (ARE) signaling pathway - cell viability counter screen (AID 743203; calls by dose curve; also: nearly all actives have a fitted effect of over 55% in size)
Summary of the method: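 Viability counter screen: CellTiter-Glo luminescence, read after 30 min at room temperature, in ARE-bla HepG2 wells. Compound exposure lasted 16 h at 37C/5% CO2, following a 5 h pre-incubation of the cells after plating.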

[17] = qHTS assay for small molecule activators of the heat shock response signaling pathway - cell viability counter screen (AID 743209); also: nearly all actives have a fitted effect of over 50% in size
Summary of the method: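 Cytotoxicity counter screen run in the same wells as the heat-shock bla reporter assay: HeLa HSE-bla cells, 5 h compound exposure at 37 C, viability read by CellTiter-Glo luminescence.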

[18] = qHTS assay for small molecule activators of the heat shock response signaling pathway (AID 743210; active = well fitted activation curve with a large enough effect in the signal ratio in the repeat runs, with a control signal flat, not every such curve was filed as active; the % refers to the signal ratio; also: series mostly up to about 63 µM)
Summary of the method: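 Compound exposure lasted 5 h at 37 C in HeLa cells carrying a heat-shock-element-driven beta-lactamase reporter. Read-out: fluorescence intensity after 2.5 h room-temperature loading with LiveBLAzer B/G FRET substrate.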

[19] = biological target: Peroxisome proliferator-activated receptor gamma (Homo sapiens) (UniProt P37231); assay: qHTS assay to identify small molecule antagonists of the peroxisome proliferator-activated receptor gamma (PPARg) signaling pathway (AID 743191; calls by dose curve; also: series mostly up to about 63 µM; nearly all actives have a fitted effect of over 30% in size)
Summary of the method: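 Beta-lactamase reporter under UAS control in HEK293H PPARg-bla cells; compound treatment 17 h at 37C. Read-out: fluorescence intensity after 1 h room-temperature incubation with LiveBLAzer B/G FRET substrate.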

Measured: Potency

Peroxisome proliferator-activated receptor gamma (Homo sapiens), sequence (P37231 whole entry, looked up): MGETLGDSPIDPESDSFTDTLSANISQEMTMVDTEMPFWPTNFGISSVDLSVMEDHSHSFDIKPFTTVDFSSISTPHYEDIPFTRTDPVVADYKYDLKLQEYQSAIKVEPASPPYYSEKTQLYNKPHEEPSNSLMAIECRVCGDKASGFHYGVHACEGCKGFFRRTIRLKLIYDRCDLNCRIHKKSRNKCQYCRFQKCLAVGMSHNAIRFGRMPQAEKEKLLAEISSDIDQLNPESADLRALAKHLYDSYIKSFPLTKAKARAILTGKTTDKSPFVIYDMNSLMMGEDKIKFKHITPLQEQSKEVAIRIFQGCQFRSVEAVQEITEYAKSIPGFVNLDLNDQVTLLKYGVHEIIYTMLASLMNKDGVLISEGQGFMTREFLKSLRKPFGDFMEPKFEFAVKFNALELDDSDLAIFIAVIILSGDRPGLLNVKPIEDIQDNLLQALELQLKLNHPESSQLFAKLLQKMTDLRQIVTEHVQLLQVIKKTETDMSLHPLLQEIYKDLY
Aromatase (Homo sapiens), sequence (P11511 whole entry, looked up): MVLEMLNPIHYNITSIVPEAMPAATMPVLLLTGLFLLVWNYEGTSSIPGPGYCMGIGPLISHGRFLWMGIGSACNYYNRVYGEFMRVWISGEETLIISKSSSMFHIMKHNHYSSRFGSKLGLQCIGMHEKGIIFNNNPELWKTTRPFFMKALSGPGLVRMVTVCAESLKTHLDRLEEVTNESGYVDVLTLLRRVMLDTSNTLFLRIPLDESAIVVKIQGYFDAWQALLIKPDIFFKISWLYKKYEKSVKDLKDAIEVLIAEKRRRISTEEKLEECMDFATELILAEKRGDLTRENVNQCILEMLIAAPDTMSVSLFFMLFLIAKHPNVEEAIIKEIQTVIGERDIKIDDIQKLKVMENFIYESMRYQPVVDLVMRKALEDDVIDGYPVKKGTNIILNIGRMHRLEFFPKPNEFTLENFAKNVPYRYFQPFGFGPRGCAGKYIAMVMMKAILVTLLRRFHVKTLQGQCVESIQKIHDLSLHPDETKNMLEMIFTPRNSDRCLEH
Aryl hydrocarbon receptor (Homo sapiens), sequence (P35869 whole entry, looked up): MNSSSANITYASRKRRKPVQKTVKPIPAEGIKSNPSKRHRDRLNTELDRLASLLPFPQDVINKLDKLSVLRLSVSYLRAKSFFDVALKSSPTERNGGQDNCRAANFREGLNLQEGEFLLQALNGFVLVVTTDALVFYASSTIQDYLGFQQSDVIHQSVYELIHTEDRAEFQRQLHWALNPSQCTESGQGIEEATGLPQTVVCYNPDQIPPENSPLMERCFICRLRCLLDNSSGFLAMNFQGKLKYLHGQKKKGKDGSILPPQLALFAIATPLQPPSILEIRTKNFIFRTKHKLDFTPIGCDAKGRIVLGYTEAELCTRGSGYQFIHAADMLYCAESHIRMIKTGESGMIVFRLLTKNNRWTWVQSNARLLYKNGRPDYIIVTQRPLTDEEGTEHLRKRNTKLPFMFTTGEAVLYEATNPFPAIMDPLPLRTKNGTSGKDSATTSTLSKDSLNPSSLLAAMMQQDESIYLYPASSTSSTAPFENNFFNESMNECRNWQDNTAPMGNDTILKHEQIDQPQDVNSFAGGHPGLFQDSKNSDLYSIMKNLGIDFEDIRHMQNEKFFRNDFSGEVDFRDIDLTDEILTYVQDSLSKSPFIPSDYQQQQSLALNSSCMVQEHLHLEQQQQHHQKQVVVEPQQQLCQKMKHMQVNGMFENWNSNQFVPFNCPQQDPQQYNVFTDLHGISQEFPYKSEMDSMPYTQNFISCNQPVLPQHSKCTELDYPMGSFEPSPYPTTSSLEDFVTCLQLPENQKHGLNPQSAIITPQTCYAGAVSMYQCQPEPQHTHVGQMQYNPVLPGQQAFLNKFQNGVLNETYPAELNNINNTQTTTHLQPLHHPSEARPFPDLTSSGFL
Estrogen receptor (Homo sapiens), sequence (P03372 whole entry, looked up): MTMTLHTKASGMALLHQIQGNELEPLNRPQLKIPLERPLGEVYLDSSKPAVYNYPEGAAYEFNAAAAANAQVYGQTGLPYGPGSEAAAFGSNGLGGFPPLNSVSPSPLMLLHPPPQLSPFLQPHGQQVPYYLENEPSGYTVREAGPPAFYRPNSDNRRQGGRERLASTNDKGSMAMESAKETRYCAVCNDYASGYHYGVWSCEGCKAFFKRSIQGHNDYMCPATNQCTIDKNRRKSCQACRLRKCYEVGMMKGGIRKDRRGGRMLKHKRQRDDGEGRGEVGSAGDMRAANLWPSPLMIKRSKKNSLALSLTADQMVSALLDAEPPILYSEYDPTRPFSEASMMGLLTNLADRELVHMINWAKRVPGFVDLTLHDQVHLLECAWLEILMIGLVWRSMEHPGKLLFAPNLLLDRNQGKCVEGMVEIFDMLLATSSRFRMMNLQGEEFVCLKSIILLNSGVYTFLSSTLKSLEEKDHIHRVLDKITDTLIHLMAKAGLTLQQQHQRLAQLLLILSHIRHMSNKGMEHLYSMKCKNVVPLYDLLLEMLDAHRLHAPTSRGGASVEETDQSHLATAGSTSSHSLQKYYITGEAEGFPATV

Nc1cc(C(Cl)=C(Cl)Cl)c(S(N)(=O)=O)cc1S(N)(=O)=O
not listed: [19]
inactive: all other assays above

O=C(O)c1cccc(C(=O)O)n1
not listed: [15]
inactive: all other assays above

C=C(C)C1CC=C(C)C(O)C1 (stereo unspecified)
not listed: [19]
inactive: all other assays above

NCCN1CCNC1=O
inactive: all assays above

CCN(CC)S(=O)(=O)c1ccc(C(=O)O)cc1
not listed: [19]
inactive: all other assays above

O=C1OC(=O)c2cc([N+](=O)[O-])ccc21
not listed: [14] | [15]
inactive: all other assays above

O=C(O)c1ccc[n+]([O-])c1
inactive: all assays above

CC(C)(C)CC(C)(C)N
inactive: all assays above

CCCCNc1ccccc1
not listed: [14]
inactive: all other assays above

CC(=O)OC(C)(C)C
inactive: all assays above

Nc1cc(N)cc(C(=O)O)c1
not listed: [15]
inactive: all other assays above

OCC(CO)(CO)COCC(CO)(CO)CO
inactive: all assays above

CC1=CCC2C(C1)C2(C)C (stereo unspecified)
not listed: [14] | [15] | [18] | [19]
inactive: all other assays above

CC(C)[N+](C)(C)CC(O)COc1cccc2ccccc12 (stereo unspecified)
not listed: [14] | [15]
inactive: all other assays above

CCC(C)(C)C1CCC(OC)CC1 (stereo unspecified)
inactive: all assays above
